Only some compounds are listed: those with a hit (about 3.8% of all), similar ones and a draw of the others.
Mtb hypoxia rep – Mtb hypoxia fluorescent reporter inhibition. M. tuberculosis hypoxia-regulated fluorescent reporter, fluorescence. fluorescence inhibition, % (test concentration not listed). actives 0.1% (n = 300,000). AID 1159583; in the data active means fluorescence inhibition mostly above about 23%, no sharp cut-off; inactive means mostly below about 17%
PrP 5UTR inh – inhibition of PrP 5' UTR reporter expression | AID 488862 | inhibition, % (test concentration not listed) | cell-based PrP 5' UTR mRNA reporter, plate reader | actives 0.35% (n = 340,000); in the data active means inhibition above about 52%
PrPC surface inh – reduces human prion protein on the cell surface | P04156 | cell surface PrPC, TR-FRET read-out | inhibition, % at 13.8 µM | actives 0.43% (n = 370,000); in the data active means inhibition above about 24%
Yp Topo-I inh – inhibitors of Yersinia pestis topoisomerase I; Y. pestis Topo-I cleavage product accumulation, plate reader; activity, % at 10 µM; actives 0.064% (n = 360,000); AID 504884; in the data active means activity above about 50%, passing the limit was not always enough
FBA Mtb inh – inhibits M. tuberculosis FBA enzyme; P9WQA3; purified M. tuberculosis FBA, fluorescence read-out; inhibition, % at 1 µM; actives 2.3% (n = 360,000); AID 588726; in the data active means inhibition above about 27%
Target sequence (P9WQA3 whole entry, looked up): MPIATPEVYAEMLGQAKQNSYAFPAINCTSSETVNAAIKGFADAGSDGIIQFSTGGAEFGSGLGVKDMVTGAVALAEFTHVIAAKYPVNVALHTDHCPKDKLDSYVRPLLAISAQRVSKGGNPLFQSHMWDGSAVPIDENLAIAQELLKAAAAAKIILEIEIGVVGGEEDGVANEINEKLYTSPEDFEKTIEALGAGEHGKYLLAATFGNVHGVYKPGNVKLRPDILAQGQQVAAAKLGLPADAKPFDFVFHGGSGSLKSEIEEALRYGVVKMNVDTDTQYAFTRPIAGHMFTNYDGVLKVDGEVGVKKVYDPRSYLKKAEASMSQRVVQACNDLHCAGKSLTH
GDH-TPI inh – counter-screen for M. tuberculosis FBA inhibitors: GDH-TPI coupled enzymes | actives 1.2% (n = 360,000) | GDH-TPI coupled enzyme counterscreen, NADH absorbance | inhibition, % at 4.8 µM; in the data active means inhibition above about 30%
Numbers stand for hits; i = inactive; nt = no result shown; + = active, no number.

SMILES	Mtb hypoxia rep	PrP 5UTR inh	PrPC surface inh	Yp Topo-I inh	FBA Mtb inh	GDH-TPI inh
Fc1cccc(CON=Cc2c(-c3ccccc3)nc3ccc(Cl)cn23)c1	37.6	nt	nt	nt	nt	nt
COc1ccc(-c2cc3nc[nH]c(=O)c3s2)cc1	i	i	i	i	+	31
CN(Cc1c(F)cccc1Cl)C(=O)c1ccc(COc2ccccc2)cc1	i	i	i	55	i	i
CCCCN(CC)CCNC(=O)CCC(=O)Nc1ccc2nc(N3CCN(C)CC3)cc(C)c2c1	i	i	i	i	138	i
CC(CC(=O)Nc1ccc2c(c1)c(=O)n(C)n2Cc1ccc(F)cc1)C(F)(F)F (stereo unspecified)	nt	nt	i	i	148	i
CC(=NNC(=O)c1cccc(Br)c1)C1CC2CCC1C2 (stereo unspecified)	i	nt	nt	nt	nt	nt
CC(=NOC(=O)C1CCCCC1)c1nccs1	nt	nt	i	i	i	50.5
CCCn1c(O)c(N=NC(=O)c2ccco2)c2ccccc21	i	i	i	i	i	32.6
COC(=O)C/C=N/N=C1/NC(=O)/C(=C/C(=O)O)S1	nt	i	i	i	i	35
O=C(N/N=C/c1cnc2ccccc2n1)c1cccc(F)c1	nt	i	i	i	i	36.7
O=C1NCC(Cc2cccc3ccccc23)N(CC2CCCCC2)C1=O (stereo unspecified)	i	nt	nt	nt	nt	nt
Cc1c2c(n3c(nc4ccccc43)c1C#N)N(CCN1CCOCC1)CC2	i	i	i	i	+	i
c1ccc(C2C3CN(Cc4cccnc4)C(c4ccccc4)C34CC2(c2cccnc2)C4)cc1 (stereo unspecified)	i	nt	nt	nt	nt	nt
O=C(CNC(=O)c1cccc(OC(F)F)c1)OCc1cc(=O)n2cc(Br)ccc2n1	nt	i	i	i	i	30.9
Cc1c(CC(=O)N2CCN(C(=O)C3COc4ccccc4O3)CC2)c(=O)oc2c(C)c(O)ccc12 (stereo unspecified)	nt	i	i	i	+	i
CCC(CC)C(=O)Nc1ccc(-c2cn3cccnc3n2)cc1	i	i	i	i	+	i
CC(=O)Oc1cc(OC(C)=O)c2c(C)cc(=O)oc2c1	nt	i	i	i	+	i
COc1ccc2cc3cc(C(=O)N4CC(C)CC(C)C4)oc3nc2c1 (stereo unspecified)	i	i	nt	i	i	i
CC1(C)CC(=O)C(C=Nc2ccc3cn[nH]c3c2)=C(O)C1	i	i	i	i	i	39.3
Cc1ccccc1CN(c1ccc(C(=O)NN=Cc2ccc(OCC(N)=O)cc2)cc1)S(C)(=O)=O	i	nt	nt	nt	nt	nt
Cc1ccc(C=NNc2ccc(Cl)nn2)cc1	i	nt	nt	nt	nt	nt
CC(/C=C/c1ccccc1)=NNC(=O)CNC(=O)c1ccccc1Cl	i	nt	nt	nt	nt	nt
COc1cc(/C=N/NC(=S)Nc2cccc(Cl)c2C)ccc1OCC(=O)N1CC(C)OC(C)C1 (stereo unspecified)	nt	i	i	i	i	33
CC1OC(OC2CC[C@@]3(C)C(CC[C@]4(C)C3C=C[C@]35OC[C@@]6(CCC(C)(C)CC63)C(O)C[C@]54C)[C@]2(C)CO)C(O)C(OC2OC(CO)C(O)C(O)C2O)C1O (stereo partly specified)	i	nt	nt	nt	nt	nt
O=C(NN=C/C(Br)=C/c1ccccc1)c1cccs1	i	nt	nt	nt	nt	nt
SMILES	Mtb hypoxia rep	PrP 5UTR inh	PrPC surface inh	Yp Topo-I inh	FBA Mtb inh	GDH-TPI inh
N#Cc1cccc(OC(=O)C2CCN(C(=O)c3ccc(F)cc3)CC2)c1	nt	nt	i	i	i	i
CC(=O)C1CCC2C3CCC4CC(O)CC[C@]4(C)C3C(=O)C[C@]12C (stereo partly specified)	i	nt	nt	nt	nt	nt
Cn1c(C(=O)N2CCc3ccccc3C2)cc2c(=O)n3ccccc3nc21	i	i	i	i	72.7	i
S=c1[nH]nc(-c2cc(-c3ccccc3)n[nH]2)n1N=C/C=C/c1ccccc1	i	nt	nt	nt	nt	nt
COc1ccc(C(c2c(O)ccc3ccccc23)N2CCOCC2)c(OC)c1 (stereo unspecified)	nt	i	61.1	i	i	i
CCOc1ccc(/C=C2\SC(N3CCc4ccccc4C3)=NC2=O)cc1	i	i	i	i	i	i
Cc1ccc2nc(-c3ccc(NC(=O)c4ccco4)cc3)[nH]c2c1	i	i	nt	i	i	54
Cc1ccc(C=Nn2c(C)nnc2C)cc1	i	nt	nt	nt	nt	nt
Cc1ccc(SCc2c(C(=O)NN=Cc3ccoc3)nnn2-c2nonc2N)cc1	i	nt	nt	nt	nt	nt
CCOC(=O)NN=C(C)c1ccc(OC(F)F)cc1OC(F)F	i	nt	nt	nt	nt	nt
COc1cc(/C=C/C(=O)OCC(=O)Nc2ccc([N+](=O)[O-])cc2)ccc1O	i	i	i	i	i	68.3
COc1ccc(CN2CC(=O)N3C4c5ccc(OC)cc5OCC4C(c4ccccc4)[C@]3(C)C2=O)cc1 (stereo partly specified)	i	nt	nt	nt	nt	nt
COc1ccc(-c2nc(C#N)c(NCC3CCCO3)o2)cc1 (stereo unspecified)	i	i	i	i	177.2	i
Cc1c(NC(=S)NN=Cc2cccc(O)c2)c(=O)n(-c2ccccc2)n1C	i	nt	nt	nt	nt	nt
Cn1c(SCC(N)=O)nnc1-c1ccc(S(=O)(=O)N2CCCC2)cc1	i	i	i	i	i	i
C=CCN1C(=O)C(=Cc2ccc(Cl)cc2)N=C1SCC(=O)NC1CCCCC1	i	nt	nt	nt	nt	nt
CN(C)S(=O)(=O)c1ccc(C(=O)OCC(=O)Nc2ccc3c(c2)OCO3)cc1	21	i	i	i	i	i
CCN(CC)CCCNc1nc2ccccc2c2nc(-c3ccncc3)nn12	50.2	i	i	i	i	i
Oc1ccc(C=NNc2nc(-c3ccc(Cl)cc3)cc(C(F)(F)F)n2)cc1	i	nt	nt	nt	nt	nt
Cc1cc2ccccc2c(=O)[nH]1	i	i	i	i	i	i
CCc1cc(=O)oc2c3c(cc(OCC(=O)NCc4cccnc4)c12)OC(C)(C)CC3	nt	i	i	i	+	i
CCOC(=O)c1cnc2cc(C)ccn2c1=O	i	i	i	i	124	31
CC(C)CC1COCCS(=O)(=O)N1Cc1cccc(C(F)(F)F)c1 (stereo unspecified)	i	nt	nt	nt	nt	nt
Cc1c(C(=O)N2CC(C)OC(C)C2)[nH]c2ccc(Br)cc12 (stereo unspecified)	i	i	27.6	i	i	i
Cc1cccc(C(=O)NN=Cc2coc3ccccc3c2=O)c1	i	nt	nt	nt	nt	nt
SMILES	Mtb hypoxia rep	PrP 5UTR inh	PrPC surface inh	Yp Topo-I inh	FBA Mtb inh	GDH-TPI inh
Cn1c(C(=O)O)cc2c(=O)n3ccccc3nc21	i	i	i	i	+	i
O=C1CSc2ccc(C(=O)Nc3cccc(S(=O)(=O)Nc4ccc(Br)cc4)c3)cc2N1	i	i	36	i	i	i
Cc1cc(-n2c(=O)c(C#N)cc3c(=O)n4ccccc4nc32)no1	i	i	i	i	+	i
CC(=O)N/C(=N/c1nc(C)cc(C)n1)Nc1ccc2ccccc2c1	i	nt	nt	nt	nt	nt
O=C1/C(=C/c2cccnc2)CCC/C1=C\c1cccnc1	nt	nt	i	nt	nt	nt
Cc1cccc(N(C)S(=O)(=O)c2ccc(-c3cnc(C4CC4)o3)cc2)c1	i	59	i	i	i	i
COc1ccc(N=C2SC(=Cc3ccco3)C(=O)N2CC(C)C)cc1	i	nt	nt	nt	nt	nt
COc1ccc(/C=C2\Oc3cc(OC(=O)N4CCOCC4)ccc3C2=O)c(OC)c1	i	i	i	i	i	31.0
O=C(O)/C(=C\c1ccc(Cl)cc1)c1ccc(S(=O)(=O)N2CCCC2)s1	i	i	i	i	i	i
O=c1c2ccccc2oc2cc(NCCCn3ccnc3)ccc12	nt	i	i	i	+	i

Assay outcomes deposited in PubChem by several laboratories.
